Assay results as given in PubChem BioAssay (NCATS).
Values joined by “and” are separate entries in the source; they are usually repeats but may differ in a detail not shown here. Equal values may be shown once. A number with no mark means an inactive call. Inconclusive results are not listed. Where a call stands in place of a potency, no number is given. Active and inactive are the calls of the source. Unless noted, calls follow the shape of the full dose curve.

Assays:
[1] = target: Bile acid receptor (Homo sapiens) (UniProt Q96RI1); experiment: qHTS assay for small molecule antagonists of farnesoid X receptor signaling (AID 588526); details: HEK293T FXR-UAS-bla, beta-lactamase ratio, antagonist mode; series mostly up to 76.7 µM
Chain of Bile acid receptor (Homo sapiens) (Q96RI1 whole entry, looked up): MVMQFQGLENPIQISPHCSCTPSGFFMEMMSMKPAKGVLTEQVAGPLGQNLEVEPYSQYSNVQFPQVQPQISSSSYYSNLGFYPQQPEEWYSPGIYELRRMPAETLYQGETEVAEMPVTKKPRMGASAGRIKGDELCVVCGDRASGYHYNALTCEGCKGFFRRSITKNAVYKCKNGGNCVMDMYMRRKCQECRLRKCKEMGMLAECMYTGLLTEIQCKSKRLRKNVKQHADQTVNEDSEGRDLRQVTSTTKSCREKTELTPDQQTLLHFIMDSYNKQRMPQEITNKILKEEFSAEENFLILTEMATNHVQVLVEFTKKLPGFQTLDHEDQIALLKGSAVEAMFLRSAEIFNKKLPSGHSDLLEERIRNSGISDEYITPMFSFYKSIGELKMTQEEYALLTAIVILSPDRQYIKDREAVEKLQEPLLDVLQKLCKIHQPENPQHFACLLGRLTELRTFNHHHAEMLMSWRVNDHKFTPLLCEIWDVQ
How it was run: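 Concentration-response titrations were fitted to the Hill equation for half-maximal inhibition and maximal response, with data normalised to 50 uM chenodeoxycholic acid and DMSO control wells. Cells: FXR-UAS-bla HEK293T, dialyzed FBS.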

[2] = target: Bile acid receptor (Homo sapiens) (UniProt Q96RI1); experiment: qHTS assay for small molecule agonists of farnesoid X receptor signaling (AID 588527); details: HEK293T FXR-UAS-bla, beta-lactamase ratio, 16 h; hits give high values
How it was run: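 FXR-UAS-bla HEK293T, 10% dialyzed FBS; cpds up to 92 uM titration, 16 h 37 C; CCF4 dye 2 h RT; fluorescence. Normalized to chenodeoxycholic acid 100 uM (100%) and DMSO (0%); Hill fit gives EC50, efficacy.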

[3] = qHTS assay to identify small molecules that stimulate interleukin-8 (IL-8) secretion (AID 651758; active = well fitted activation curve with a large enough effect in the signal ratio; the % refers to the signal ratio); details: HTRF ratio (665/615); series mostly up to 92.2 µM
How it was run: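 THP-1, 2000 cells/well; cpd 16 h, 37 C; add cryptate + XL665 anti-IL-8 Abs; RT 1-3 h; TR-FRET read.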

[4] = target: Cytochrome P450 3A4 (Homo sapiens) (UniProt P08684); experiment: qHTS Assay for Activators of Cytochrome P450 3A4 (AID 885; active = well fitted curve in the direction sought with a large enough effect; an effect the other way counts as inactive or inconclusive; also: nearly all actives have a fitted effect of over 65% in size); details: recombinant CYP3A4, Luciferin-PPXE luminescence, 60 min; series mostly up to 57.1 µM
Chain of Cytochrome P450 3A4 (Homo sapiens) (P08684 whole entry, looked up): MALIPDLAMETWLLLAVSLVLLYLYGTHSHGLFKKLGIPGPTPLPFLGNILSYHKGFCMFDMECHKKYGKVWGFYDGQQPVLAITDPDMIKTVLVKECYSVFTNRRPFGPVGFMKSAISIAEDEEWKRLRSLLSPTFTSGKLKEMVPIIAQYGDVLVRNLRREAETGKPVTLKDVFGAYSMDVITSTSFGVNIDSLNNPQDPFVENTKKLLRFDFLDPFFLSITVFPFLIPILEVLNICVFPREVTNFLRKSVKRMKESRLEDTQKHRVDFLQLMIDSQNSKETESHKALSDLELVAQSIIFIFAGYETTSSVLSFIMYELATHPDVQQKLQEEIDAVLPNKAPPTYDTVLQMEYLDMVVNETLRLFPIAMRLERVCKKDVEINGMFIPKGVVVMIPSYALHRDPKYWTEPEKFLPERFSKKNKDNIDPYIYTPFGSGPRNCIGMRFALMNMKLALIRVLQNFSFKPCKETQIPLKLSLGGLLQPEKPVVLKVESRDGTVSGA
How it was run: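 20nM CYP3A4 + 25uM Luciferin-PPXE (=KM), 200mM KPO4; cpd 10 min RT; NADPH regen, 60 min RT; stop w/ detection buffer, 20 min; luminescence. Normalized to 57 uM ketoconazole.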

[5] = target: Androgen receptor (Homo sapiens) (UniProt P10275); experiment: qHTS assay for small molecule agonists of androgen receptor signaling (AID 588515; active = well fitted curve in the direction sought with a large enough effect in the signal ratio, with a control signal flat; the % refers to the signal ratio); details: AR-UAS-bla HEK293, beta-lactamase ratio, agonist 16 h; hits give high values
Chain of Androgen receptor (Homo sapiens) (P10275 whole entry, looked up): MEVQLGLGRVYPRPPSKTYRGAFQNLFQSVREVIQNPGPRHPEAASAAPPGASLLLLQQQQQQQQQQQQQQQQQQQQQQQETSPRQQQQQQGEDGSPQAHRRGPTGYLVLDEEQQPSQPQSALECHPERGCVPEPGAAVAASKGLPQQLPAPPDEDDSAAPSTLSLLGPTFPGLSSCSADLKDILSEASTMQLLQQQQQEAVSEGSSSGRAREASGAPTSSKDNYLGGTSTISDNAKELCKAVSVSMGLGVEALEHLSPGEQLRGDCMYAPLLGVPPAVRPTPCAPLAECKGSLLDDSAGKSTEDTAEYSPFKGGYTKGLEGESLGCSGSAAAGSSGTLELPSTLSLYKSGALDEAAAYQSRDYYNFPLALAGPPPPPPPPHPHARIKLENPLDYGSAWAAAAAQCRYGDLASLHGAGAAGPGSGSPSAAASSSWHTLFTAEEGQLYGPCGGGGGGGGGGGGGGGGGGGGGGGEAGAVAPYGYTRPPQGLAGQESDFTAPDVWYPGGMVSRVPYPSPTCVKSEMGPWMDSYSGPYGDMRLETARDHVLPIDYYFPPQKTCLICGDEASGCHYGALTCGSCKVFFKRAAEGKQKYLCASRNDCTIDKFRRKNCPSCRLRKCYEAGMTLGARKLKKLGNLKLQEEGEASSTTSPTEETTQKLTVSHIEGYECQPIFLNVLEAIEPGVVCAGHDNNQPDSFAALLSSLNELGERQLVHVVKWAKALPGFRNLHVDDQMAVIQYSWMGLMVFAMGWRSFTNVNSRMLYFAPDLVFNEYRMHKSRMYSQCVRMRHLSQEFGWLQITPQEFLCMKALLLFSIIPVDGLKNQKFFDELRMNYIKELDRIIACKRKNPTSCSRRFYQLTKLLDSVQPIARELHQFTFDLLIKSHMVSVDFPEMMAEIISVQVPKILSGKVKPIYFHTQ
How it was run: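 EC50 and efficacy came from Hill fits of titrations (up to 92 uM) normalized to 30 nM R1881 as 100% and DMSO as 0%. Compound exposure was 16 h at 37 C on AR-UAS-bla HEK293 cells, with a 405/460/530 nm CCF4 fluorescence read.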

[6] = Confirmation and Secondary Assay for Modulators of Hemoglobin Beta Chain Splicing at IVS2 654 locus (AID 910; active = well fitted curve in the direction sought with a large enough effect; an effect the other way counts as inactive or inconclusive;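 also: per-well total GFP intensity by laser scanning cytometry after 2-day treatment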); details: HeLa EGFP-654 splicing reporter, GFP fluorescence, 48 h; series mostly up to 38.3 µM
How it was run: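 HeLa cells stably carrying EGFP interrupted by mutant beta-globin IVS2-654 intron (CMV-driven) were treated with compound for 2 days at 37C; corrected splicing was scored as total peak GFP intensity per well (488 nm excitation, 500-520 nm emission).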

[7] = Confirmation and Secondary Assay for Modulators of Hemoglobin Beta Chain Splicing at IVS2 705 locus (AID 930; active = well fitted curve in the direction sought with a large enough effect; an effect the other way counts as inactive or inconclusive;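 also: HeLa cells stably expressing the EGFP-705 splicing reporter; GFP fluorescence per well restored by corrected splicing of the IVS2-705 intron in EGFP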); details: HeLa EGFP-705 splicing reporter, GFP fluorescence, 48 h; series mostly up to 38.3 µM
How it was run: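 Fluorescence gain (488 nm laser, 500-520 nm PMT) reflects restored correct splicing of a mutant IVS2-705 intron inside EGFP in stably transfected HeLa cells after 2-day compound treatment.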

CCCBr
outcome [1]: inactive | activation [2]: -1.67% | Potency [3]: inactive

CCCCCc1cc(O)cc(O)c1
Potency [4]: inactive | outcome [1]: inactive | activation [2]: 2.26% | Potency [3]: inactive

CCCCCC[N+](=O)[O-]
activation [5]: 8.93% | outcome [1]: inactive | activation [2]: 1.12%

CCC(Cl)[N+](=O)[O-] (stereo not drawn)
outcome [1]: inactive | activation [2]: -1.12% | Potency [3]: inactive

CN(C)N=O
outcome [1]: inactive

OCCBr
outcome [1]: inactive | activation [2]: -2.65%

ClC(Cl)C(Cl)Cl
outcome [1]: inactive

C=CC(=O)OC
outcome [1]: inactive | activation [2]: 1.11%

CC(C)(Cl)[N+](=O)[O-]
outcome [1]: inactive

Cc1ccc([N+](=O)[O-])cc1
Potency [3]: inactive

CN(C)c1ccccc1
outcome [1]: inactive | activation [2]: -2.07%

Cc1cccc(C)c1N
outcome [1]: inactive

Cc1cc(Cl)ccc1O
outcome [1]: inactive | Potency [3]: inactive

Nc1cccc(Cl)c1
outcome [1]: inactive | activation [2]: -2.3%

Nc1cccc2ccccc12
Potency [4]: inactive | Potency [3]: inactive

Cc1coc2c1CCC(C)C2 (stereo not drawn)
Potency [3]: inactive

ClCCCCl
outcome [1]: inactive | activation [2]: 1.98%

CC1CC(=O)O1 (stereo not drawn)
outcome [1]: inactive | activation [2]: -1.6%

Nc1ccc(-c2ccccc2)cc1
Potency [4]: inactive

Nc1ncc([N+](=O)[O-])s1
outcome [1]: inactive | activation [2]: -2.74%

Cc1ccc(N)cc1Cl
Potency [4]: inactive | Potency [3]: inactive

FC(Cl)(Cl)Cl
activation [5]: 5.32% | outcome [1]: inactive | activation [2]: -3.19%

Cc1ccc2c(C)cccc2c1
Potency [3]: inactive

C1CC2OC2CC1C1CO1 (stereo not drawn)
outcome [1]: inactive | activation [2]: -0.198% | Potency [3]: inactive

CCCCOC(=O)c1ccccc1N
activation [2]: 0.511%

O=Cc1ccc2c(c1)OCO2
outcome [1]: inactive | activation [2]: 0.344% | Potency [3]: inactive

ClC(Br)Br
outcome [1]: inactive | Potency [3]: inactive

ClCCOCOCCCl
outcome [1]: inactive | activation [2]: 0.794%

Cc1cnc[nH]1
activation [5]: -7.55% | outcome [1]: inactive | activation [2]: -0.548%

OC[P+](CO)(CO)CO
Potency [3]: inactive

O=NN1CCCCC1
activation [5]: 6.11% | Potency [3]: inactive

O=C(O)C(Cl)(Cl)Br
outcome [1]: inactive | activation [2]: -1.03%

C=CC=O
Potency [3]: inactive

Nc1ccc(-c2ccc(N)cc2)cc1
Potency [4]: inactive

c1ccc(C2CO2)cc1 (stereo not drawn)
Potency [3]: inactive

NC1CCC(CC2CCC(N)CC2)CC1 (stereo not drawn)
outcome [1]: inactive

O=[N+]([O-])c1cc(Cl)c(Cl)cc1Cl
Potency [3]: inactive

COC(=O)Nc1cccc(OC(=O)Nc2cccc(C)c2)c1
Potency [4]: inactive | activation [2]: 0.654%

CC(C)(C)c1ccccc1O
Potency [3]: inactive

ClCCBr
Potency [3]: inactive

ClP(Cl)(Cl)(Cl)Cl
outcome [1]: inactive | activation [2]: -2.17%

C=CCc1cc(OC)c2c(c1)OCO2
Potency [4]: inactive

CCOC(=O)CBr
outcome [1]: inactive | Potency [3]: inactive

Clc1ccc(C(Cl)(Cl)Cl)c(Cl)c1
Potency [4]: inactive

[O-][Cl+2]([O-])O
activation [2]: -2.85%

O=[N+]([O-])c1cccc2c([N+](=O)[O-])cccc12
activation [5]: 1.43% | Potency [3]: inactive

O=C(Cl)OCc1ccccc1
Potency [3]: inactive

CCC[N+](=O)[O-]
outcome [1]: inactive

CC(C)(C)C(O)(CCc1ccc(Cl)cc1)Cn1cncn1 (stereo not drawn)
Potency [4]: inactive

CC(Cl)(Cl)Cl
Potency [3]: inactive

Cc1ccc(N=C=O)cc1N=C=O
Potency [4]: inactive

Nc1ccc(Cl)c(Cl)c1
Potency [4]: inactive | Potency [3]: inactive

C=C(Cl)CSC(=S)N(CC)CC
Potency [4]: inactive | outcome [1]: inactive | activation [2]: 1.19%

Cc1ccc(N)cc1C
outcome [1]: inactive

CCCCNC(=O)n1c(NC(=O)OC)nc2ccccc21
activation [5]: -8.05% | activation [2]: -3.82% and -0.311%

CCCCCOC(=O)c1ccccc1C(=O)OCCCCC
Potency [4]: inactive | Potency [3]: inactive

CCC/C=N/O
outcome [1]: inactive | activation [2]: 0.311% | Potency [3]: inactive

Oc1ccc(Cl)c(Cl)c1Cl
Potency [4]: inactive | outcome [1]: inactive | activation [2]: 0.826% | Potency [3]: inactive

c1ccoc1
outcome [1]: inactive

CCOC(=O)CC(SP(=O)(OC)OC)C(=O)OCC (stereo not drawn)
Potency [4]: inactive | outcome [1]: inactive | activation [2]: -1.01% and 1.76%

CN(C)C(=O)Cl
Potency [3]: inactive

Nc1ccc([N+](=O)[O-])cc1[N+](=O)[O-]
activation [5]: -5.64% | Potency [3]: inactive

[N-]=[N+]=[N-]
activation [5]: -1.14%

c1ccc(NNc2ccccc2)cc1
outcome [1]: inactive | Potency [3]: inactive

CCOP(=S)(OCC)Oc1nc(Cl)c(Cl)cc1Cl
Potency [4]: inactive | outcome [6]: inactive | outcome [7]: inactive | activation [5]: 5.31% and -6.07% | outcome [1]: inactive

Oc1cc(Cl)cc(Cl)c1
Potency [3]: inactive

C=COC(C)=O
Potency [3]: inactive

O=C(Cc1ccccc1)OCc1ccccc1
outcome [1]: inactive | activation [2]: -3.22% | Potency [3]: inactive

CN(C)C(=O)Nc1ccc(Cl)cc1
outcome [1]: inactive | activation [2]: 0.657% and 0.9% | Potency [3]: inactive

Cc1cccc(N)c1C
outcome [1]: inactive | activation [2]: -3.96%

O=c1ccc(=O)[nH][nH]1
activation [5]: 2.82% and 4.44% | outcome [1]: inactive | activation [2]: -0.172% and -2.47%

O=S(=O)(O)F
outcome [1]: inactive | activation [2]: 0.0183%

Nc1c(Cl)cc([N+](=O)[O-])cc1Cl
activation [5]: -19.7% | outcome [1]: inactive

CNC(=O)O/N=C/C(C)(C)S(C)=O (stereo not drawn)
outcome [1]: inactive | activation [2]: -0.355% and 3.36% | Potency [3]: inactive

C=CCOCC1CO1 (stereo not drawn)
outcome [1]: inactive | activation [2]: -2.32%

C=C(Cl)CCl
Potency [3]: inactive

O=[N+]([O-])c1ccccc1O
Potency [3]: inactive

Clc1cc(Cl)c(Cl)c(Cl)c1
Potency [3]: inactive

CCC#N
outcome [1]: inactive | activation [2]: -0.411%

N#CC(O)c1ccccc1 (stereo not drawn)
outcome [1]: inactive | activation [2]: -0.559% | Potency [3]: inactive
